We go through eight compounds from PubChem BioAssay (NCATS).

Values without a mark were called inactive. Inconclusive results are not listed. Calls of active or inactive are those of the source. Unless noted, calls follow the shape of the dose curve; as a rule, active = well fitted curve in either direction with a large enough effect (not every such curve was filed as active); inconclusive = small, poorly fitted or top-dose-only effect, or another doubt; inactive = flat fitted curve, though single readings scatter.

Assay [1] concerns the target Lysosomal acid glucosylceramidase (Homo sapiens) (UniProt P04062). The experiment in a line: Glucocerebrosidase-p2 (AID 348; in the data active = potency below about 10 µM; also: potency is read from the fitted curve at half-maximal effect). To be noted: purified GBA, blue fluorogenic substrate, 40 min. In outline:
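Normal human glucocerebrosidase (0.2 nM) with blue fluorogenic substrate (80 uM final) in citrate/phosphate pH 5.9 with 10mM sodium taurocholate, 0.01% tween-20; 40 min RT, NaOH/glycine stop; fluorescence Ex 365/Em 440; AC50 from a titration from 0.6 nM upwards.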

Assay [2] in a line: AP1 Signaling Pathway (AID 357). Also: % is scaled to controls: 0 for no effect and ±100 for the full control effect. To be noted: ME-180 AP-1-bla reporter, EGF-induced, beta-lactamase ratio, 5 h; at 7.69 µM (top of the series) unless noted. An outline of the steps: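 ME-180 cells with beta-lactamase reporter under AP-1 response element, stimulated with EC50 EGF; compounds tested in titration series, 5 h at 37 °C. CCF4 substrate added 2.5 h at room temperature; 460/530 nm emission ratio gave %activity and AC50.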

Assay [3] is described as follows: NFAT Signaling Pathway (AID 444).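 Also: carbachol stimulus at about its EC50 of 1 µM final; % is scaled to controls: 0 for no effect and ±100 for the full control effect.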 To be noted: Jurkat NFAT-bla M1, carbachol, beta-lactamase ratio, 5 h; at 7.69 µM (top of the series) unless noted. In outline: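 Jurkat cells with NFAT-driven β-lactamase reporter and co-expressed M1 receptor, stimulated with carbachol (final 1 uM, ~EC50), compound titration, 5 h at 37 °C. CCF4 loaded 1 h at RT; 460/530 nm ratio gave %activity and AC50.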

The nature of assay [4]: Stat Signaling Pathway (AID 446).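 Also: ME-180 cervical cancer cells given 40 pM IL-6 alongside compound; SIE-controlled beta-lactamase reporter measured as 460/530 nm FRET emission ratio; % is scaled to controls: 0 for no effect and ±100 for the full control effect.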 To be noted: ME-180 (cervical carcinoma) SIE beta-lactamase reporter, IL-6 stimulated, 5 h; at 7.69 µM (top of the series) unless noted. In outline:
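Normalization used AC90 stimulation (300 pM IL-6) and AC90 inhibition (125 nM pan-JAK inhibitor at 40 pM IL-6). The underlying signal is SIE-driven beta-lactamase in ME-180 cells after 5 h IL-6 exposure with compound.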

Assay [5] deals with Glucocorticoid receptor (Homo sapiens) (UniProt P04150). The experiment in a line: GR-GFP Redistribution (AID 450;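 active = compounds whose dose series gives a full or clear partial fitted curve of increased nuclear translocation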; also: potency is read from the fitted curve at half-maximal effect). To be noted: U2OS GR-GFP nuclear translocation, laser cytometry, 2 h.
For assay [6] the target is unchanged. The experiment in a line: GR-EFC Redistribution (AID 451; calls by dose curve; also: potency is read from the fitted curve at half-maximal effect). To be noted: CHO-K1 GR-EFC translocation, beta-gal luminescence, 2 h. An outline of the steps: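 CHO-K1 cells expressing nuclear EA and GR-ED fragments of b-gal; compounds titrated up to 46 uM final, 2 h at 37 C. GR nuclear translocation read as complemented b-gal luminescence after 1 h RT detection.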

Assay [7] deals with Mitogen-activated protein kinase 10 (Mus musculus) (UniProt Q61831). The experiment in a line: JNK3 AlphaScreen Assay (AID 530).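 Also: kinase came from lysate of stimulated human HepG2 cells; signal reports phosphorylation of biotinylated GST-cJun 1-79 at Ser73 with 10 µM ATP; % is scaled to controls: 0 for no effect and ±100 for the full control effect.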 To be noted: JNK3 lysate, c-Jun phosphorylation; series mostly up to 57.1 µM. An outline of the steps:
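Activity was read by AlphaScreen after JNK3-containing HepG2 lysate (cytokine pre-activated) phosphorylated biotinylated GST-cJun with 10 uM ATP at room temperature. Phospho-Ser73 cJun antibody with Protein-A acceptor beads provided detection.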

Assay [8] is described as follows: Primary qHTS for small molecule stabilizers of the endoplasmic reticulum resident proteome: Secreted ER Calcium Modulated Protein (SERCaMP) assay (AID 1508630; active = well fitted curve in the direction sought with a large enough effect; an effect the other way counts as inactive or inconclusive; also: % is scaled to controls: 0 for no effect and ±100 for the full control effect). To be noted: SH-SY5Y GLuc-SERCaMP (Gaussia luciferase released on ER calcium loss) secretion, thapsigargin, luminescence; series mostly up to 38.4 µM. In outline:
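The SH-SY5Y reporter protocol was run at 3 concentrations up to 38.3 uM (primary) or 11 concentrations (follow-up): 16 h compound, 100 nM thapsigargin for 4 h, then extracellular luciferase luminescence.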

In assay [9] the target is Cytochrome P450 3A4 (Homo sapiens) (UniProt P08684). The experiment in a line: qHTS Assay for Activators of Cytochrome P450 3A4 (AID 885; active = well fitted curve in the direction sought with a large enough effect; an effect the other way counts as inactive or inconclusive; also: nearly all actives have a fitted effect of over 65% in size). To be noted: recombinant CYP3A4, Luciferin-PPXE luminescence, 60 min; series mostly up to 57.1 µM. An outline of the steps: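 Human CYP3A4 dealkylates Luciferin-PPXE to luciferin, which luciferase detection converts to light. Substrate was at its KM (25uM), buffer 200mM KPO4, reaction 60 min at RT.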
(In general: Quantitative high-throughput screening tests each substance at several concentrations.)

For assay [10] the target is unchanged. The experiment in a line: qHTS Assay for Inhibitors and Substrates of Cytochrome P450 3A4 (AID 884; active = well fitted curve in the direction sought with a large enough effect; an effect the other way counts as inactive or inconclusive; also: potency is read from the fitted curve at half-maximal effect; nearly all actives have a fitted effect of over 50% in size). To be noted: recombinant CYP3A4, Luciferin-PPXE luminescence; series mostly up to 57.1 µM. In outline:
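Luminescent readout of luciferin produced by CYP3A4 (20 nM) dealkylation of Luciferin-PPXE, 25 uM (its KM). NADPH-driven reaction ran 60 min at RT after 10 min compound preincubation; data scaled to 57 uM ketoconazole as 100% inhibition.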

The target in assay [11] is 3',5'-cyclic-AMP phosphodiesterase 4B (Homo sapiens) (UniProt Q07343). The experiment in a line: qHTS Assay for Inhibitors of PDE-IV (AID 607; active = well fitted activation curve with a large enough effect in the main read-out, with a control signal flat, not every such curve was filed as active; also: % of control where 0% means no effect). To be noted: HEK293 ACTOne CNG channel cells, membrane potential fluorescence; series mostly up to 22.9 µM. An outline of the steps:
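HEK293 ACTOne cells with CNG channel (1000/well), endogenous PDE4; membrane potential dye, compounds up to 22.9 uM final. Fluorescence Ex 535/Em 590; RO 20-1724 (100 uM final) as reference.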

Glucocorticoid receptor (Homo sapiens), sequence (P04150 whole entry, looked up, the tested form may be a part): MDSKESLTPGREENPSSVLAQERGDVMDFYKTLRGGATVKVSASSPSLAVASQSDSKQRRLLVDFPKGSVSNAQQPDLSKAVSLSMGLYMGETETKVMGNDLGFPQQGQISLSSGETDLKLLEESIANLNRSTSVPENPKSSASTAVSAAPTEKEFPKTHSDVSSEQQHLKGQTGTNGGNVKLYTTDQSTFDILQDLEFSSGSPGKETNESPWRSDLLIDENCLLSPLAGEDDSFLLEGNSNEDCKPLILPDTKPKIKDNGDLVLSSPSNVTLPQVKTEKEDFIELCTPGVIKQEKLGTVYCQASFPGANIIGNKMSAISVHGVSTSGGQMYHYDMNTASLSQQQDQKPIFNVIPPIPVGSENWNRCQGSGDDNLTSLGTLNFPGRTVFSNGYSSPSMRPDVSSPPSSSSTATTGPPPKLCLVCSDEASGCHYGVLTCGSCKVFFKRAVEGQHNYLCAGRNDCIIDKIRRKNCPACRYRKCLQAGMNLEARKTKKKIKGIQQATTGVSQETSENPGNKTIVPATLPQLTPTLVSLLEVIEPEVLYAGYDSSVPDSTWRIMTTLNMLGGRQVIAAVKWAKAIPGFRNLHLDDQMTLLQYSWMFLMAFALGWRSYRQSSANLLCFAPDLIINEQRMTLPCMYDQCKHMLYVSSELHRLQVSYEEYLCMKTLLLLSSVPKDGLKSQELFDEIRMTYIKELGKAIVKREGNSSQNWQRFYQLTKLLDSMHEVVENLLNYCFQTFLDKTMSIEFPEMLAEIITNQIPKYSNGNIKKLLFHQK
Lysosomal acid glucosylceramidase (Homo sapiens), sequence (P04062 whole entry, looked up): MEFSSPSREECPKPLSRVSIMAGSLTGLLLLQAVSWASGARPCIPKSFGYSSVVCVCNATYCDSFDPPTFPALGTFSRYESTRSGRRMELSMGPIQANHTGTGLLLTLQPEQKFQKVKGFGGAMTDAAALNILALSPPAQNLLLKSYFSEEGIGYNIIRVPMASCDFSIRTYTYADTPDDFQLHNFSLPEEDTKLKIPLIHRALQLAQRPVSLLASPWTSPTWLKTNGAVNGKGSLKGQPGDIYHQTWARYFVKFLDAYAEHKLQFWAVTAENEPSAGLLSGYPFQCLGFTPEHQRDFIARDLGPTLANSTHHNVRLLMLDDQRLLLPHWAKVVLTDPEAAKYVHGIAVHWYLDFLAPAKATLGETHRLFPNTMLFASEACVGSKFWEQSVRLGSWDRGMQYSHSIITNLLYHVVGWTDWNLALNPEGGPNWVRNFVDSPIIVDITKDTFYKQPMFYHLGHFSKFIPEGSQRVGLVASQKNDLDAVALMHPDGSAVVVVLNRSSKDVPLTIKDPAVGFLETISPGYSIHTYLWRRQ
Cytochrome P450 3A4 (Homo sapiens), sequence (P08684 whole entry, looked up): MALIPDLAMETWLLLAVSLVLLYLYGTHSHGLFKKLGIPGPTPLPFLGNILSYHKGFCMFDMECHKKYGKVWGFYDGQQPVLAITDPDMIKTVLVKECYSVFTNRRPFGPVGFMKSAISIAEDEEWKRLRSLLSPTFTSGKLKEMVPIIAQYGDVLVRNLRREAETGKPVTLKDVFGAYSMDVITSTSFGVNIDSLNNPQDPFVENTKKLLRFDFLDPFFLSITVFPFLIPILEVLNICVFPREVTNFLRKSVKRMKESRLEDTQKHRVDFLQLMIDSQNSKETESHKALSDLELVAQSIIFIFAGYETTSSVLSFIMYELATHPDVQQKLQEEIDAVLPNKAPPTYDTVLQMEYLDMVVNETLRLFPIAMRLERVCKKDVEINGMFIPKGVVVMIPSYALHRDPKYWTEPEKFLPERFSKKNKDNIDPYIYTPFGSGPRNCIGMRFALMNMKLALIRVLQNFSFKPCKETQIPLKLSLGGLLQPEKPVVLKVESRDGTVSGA
3',5'-cyclic-AMP phosphodiesterase 4B (Homo sapiens), sequence (Q07343 whole entry, looked up): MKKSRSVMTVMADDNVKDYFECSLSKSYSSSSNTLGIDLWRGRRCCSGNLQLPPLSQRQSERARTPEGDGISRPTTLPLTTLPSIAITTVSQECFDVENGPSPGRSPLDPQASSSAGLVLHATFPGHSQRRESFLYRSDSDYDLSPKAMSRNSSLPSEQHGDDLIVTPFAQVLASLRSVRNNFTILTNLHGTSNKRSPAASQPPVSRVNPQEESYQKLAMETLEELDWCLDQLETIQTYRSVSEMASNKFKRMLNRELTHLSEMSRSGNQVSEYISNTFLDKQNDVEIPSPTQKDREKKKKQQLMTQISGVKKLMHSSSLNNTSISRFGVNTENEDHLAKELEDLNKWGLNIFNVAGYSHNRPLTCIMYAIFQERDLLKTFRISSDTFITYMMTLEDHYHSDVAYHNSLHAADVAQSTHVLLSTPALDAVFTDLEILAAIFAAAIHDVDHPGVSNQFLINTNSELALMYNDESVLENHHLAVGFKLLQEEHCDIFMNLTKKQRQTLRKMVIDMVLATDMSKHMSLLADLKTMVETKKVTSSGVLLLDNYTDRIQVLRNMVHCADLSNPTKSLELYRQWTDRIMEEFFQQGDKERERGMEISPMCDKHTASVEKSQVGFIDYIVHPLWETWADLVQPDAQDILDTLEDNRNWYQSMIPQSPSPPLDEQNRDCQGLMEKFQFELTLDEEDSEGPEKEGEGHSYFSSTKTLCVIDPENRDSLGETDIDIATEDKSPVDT

As for `COc1ccc(Oc2ncc3nc(C)c(=O)n(CCc4ccccc4)c3n2)cc1`, the Potency was greater than 11.4 µM in [1], greater than 9.22 µM in [5] and greater than 46 µM in [6]. The activity change, negative = inhibition in assay [2] is 18.2%; in [3], 0.509%. In addition, in [4], the activity, negative = inhibition was 2.93%. Besides, the Potency entry in assay [7] is “inactive”. In addition, in [8], the outcome was inactive.

`COc1cccc(Cn2c(=O)c(C)nc3cnc(Oc4ccccc4)nc32)c1`: the Potency was greater than 11.4 µM in [1], greater than 9.22 µM in [5] and greater than 46 µM in assay [6]. In addition, the activity change, negative = inhibition in assay [2] is -12.2%; in [3] it was -3.17%. Moreover, the activity, negative = inhibition in assay [4] was -2.47%. In addition, the Potency result in assay [7] is “inactive”. In addition, the result in assay [8] was inactive.

As to `Cc1nc2cnc(OCc3ccccc3)nc2n(CCC#N)c1=O`, the Potency was greater than 11.4 µM in assay [1], greater than 9.22 µM in assay [5] and greater than 46 µM in assay [6]. Besides, the results for the activity change, negative = inhibition in assay [2] and in assay [3] were 2.98% and -3.58%, respectively. For the same compound, the activity, negative = inhibition in [4] is -1.87%. Moreover, the Potency result in assay [7] and in [9] was “inactive” each time. The outcome in [8] was inactive.

On to `O=c1c(-c2ccc(F)c(F)c2)nc2cncnc2n1Cc1ccccc1`, for which the values for the Potency in assay [1], in assay [5] and in [6] were greater than 11.4 µM, greater than 9.22 µM and greater than 46 µM, respectively. The values for the activity change, negative = inhibition in [2] and in [3] were -0.964% and -10.8%, respectively. Besides, the activity, negative = inhibition in assay [4] was 3.53%. Moreover, in [7], the Potency entry is “inactive”. In addition, the outcome in [8] was inactive.

Turning to `COc1ccc(-c2nc3cnc(OC)nc3n(Cc3cccc(OC)c3)c2=O)cc1`, the Potency in assay [1] is greater than 11.4 µM; in assay [5] it was greater than 9.22 µM; in assay [6], greater than 46 µM; in assay [10], 2.51 µM (active). Further, the activity change, negative = inhibition was -4% in [2] and -10.2% in [3]. In [4], the activity, negative = inhibition is 27.2%. Besides, the Potency entry in [7] and in assay [9] was “inactive” each time. In assay [8], the outcome was inactive.

In the case of `COc1ncc2nc(C)c(=O)n(Cc3cccs3)c2n1`, the Potency in assay [1] is greater than 11.4 µM; in [5], greater than 9.22 µM; in [6], greater than 46 µM. For the same compound, the activity change, negative = inhibition was -2.91% in assay [2] and -7.05% in assay [3]. Moreover, the activity, negative = inhibition in [4] was -7.75%. The Potency entry in [7] and in assay [11] was “inactive” each time. Moreover, in [8], the outcome was inactive.

For `COc1cccc(Cn2c(=O)c(C)nc3cnc(N4CCOCC4)nc32)c1`, the values for the Potency in assay [1], in assay [5] and in assay [6] were greater than 11.4 µM, greater than 9.22 µM and greater than 46 µM, respectively. The activity change, negative = inhibition in assay [2] is -24.9%; in assay [3] it was 2.68%. For the same compound, the activity, negative = inhibition in assay [4] is -1.29%. In assay [7], the Potency result is “inactive”. Further, the outcome in assay [8] was inactive.

On to `COc1ncc2nc(-c3ccc(Cl)cc3)c(=O)n(CCc3ccccc3)c2n1`, for which the Potency is greater than 11.4 µM in [1], greater than 9.22 µM in assay [5] and greater than 46 µM in assay [6]. For the same compound, the results for the activity change, negative = inhibition in assay [2] and in assay [3] were -3.59% and -9.46%, respectively. In addition, the activity, negative = inhibition in assay [4] is 1.11%. Besides, the Potency entry in assay [7] and in assay [11] was “inactive” throughout. The outcome in [8] was inactive.
